# Laboratory results published in PubChem BioAssay (EPA / NIEHS).
# Values joined by “and” are separate entries in the source; they are usually repeats but may differ in a detail not shown here. Equal entries are not always repeated. Records with an inconclusive call do not appear. Some compounds were tested as several samples or in several runs, with calls that do not always agree. Active and inactive are the calls of the source. The calls were made as follows, unless noted: active = hit-call score of the fitted dose curve at least 0.9, where 1 is the maximum; inactive = score below 0.9.
# Assays:
# [1] = CCTE_Mundy_HCI_Cortical_Synap_Neur_Matur_BPCount: CCTE's Synaptogenesis and Neurite Maturation Assay in rat cortical cells for Branch Point Count, Mundy Lab (AID 2284211)
# Procedure, shortened: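 Rat primary cortical cultures, AraC added DIV 5; chemicals dosed DIV 7 through DIV 12. Fixed cells stained for MAP2, synaptophysin and Hoechst; neurite branch points counted by automated high-content imaging, fitted relative to DMSO.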
# [2] = CCTE_Mundy_HCI_Cortical_NOG_NeuriteCount: CCTE's Neurite Outgrowth Assay in rat cortical cells for Neurite Count, Mundy Lab (AID 2284212);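 also: cells fixed about two days after chemical exposure began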
# Procedure, shortened: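 Neurite number per cell from high-content imaging of betaIII-tubulin immunostaining, with Hoechst nuclear counterstain.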
# [3] = CCTE_Mundy_HCI_Cortical_NOG_NeuriteLength: CCTE's Neurite Outgrowth Assay in rat cortical cells for Neurite Length, Mundy Lab (AID 2284213);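 as to AC50: neurites imaged about 48 to 50 h after chemical exposure began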
# Procedure, shortened: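 Neurite length was read by high-content imaging of βIII-tubulin-labelled neurites in rat primary cortical cultures. Activity was fitted relative to DMSO.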
# [4] = CCTE_Mundy_HCI_Cortical_Synap_Neur_Matur_NeuriteLength: CCTE's Synaptogenesis and Neurite Maturation Assay in rat cortical cells for Neurite Length, Mundy Lab (AID 2284214)
# Procedure, shortened: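 Rat cortical neurons, AraC at DIV 5; compound + media change DIV 7, end DIV 12 (288.33 h). Fix, MAP2/synaptophysin/Hoechst immunostain, automated HCI of neurite length vs DMSO.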
# [5] = CCTE_Mundy_HCI_Cortical_Synap_Neur_Matur_NeuriteSpotCountPerNeuron: CCTE's Synaptogenesis and Neurite Maturation Assay in rat cortical cells for Neurite Spot Count per Neuron Count, Mundy Lab (AID 2284215)
# Procedure, shortened: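 Developing rat cortical neurons, with glia suppressed by AraC, are exposed to chemicals from DIV 7 to DIV 12. Automated fluorescence imaging of MAP2-labelled neurites and synaptophysin puncta yields a count per neuron, normalised against DMSO wells.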
# [6] = TAMU_PeakParms_SingleDonor1434_Chronotropy: Texas A&M University (TAMU) 1.5-hr Human Induced Pluripotent Stem Cell (iPSC)-derived Cardiomyocytes Calcium (Ca+2) Flux Assay for Cardiotoxicity: Chronotropy (changes in peak frequency) (AID 2284217); conditions: actives raise or lower the signal
# Procedure, shortened: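 iPSC-CMs, donor 1434; 4 conc (0.2–100 uM), 0.5% v/v DMSO, 90 min, 37C/5% CO2; Ca2+ flux fluorescence → peak.freq.avg; peak.freq.avg = 0 dropped; bidirectional fit vs DMSO; EC05 POD.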
# [7] = CCTE_Mundy_HCI_Cortical_Synap_Neur_Matur_SynapseCount: CCTE's Synaptogenesis and Neurite Maturation Assay in rat cortical cells for Synapse Count, Mundy Lab (AID 2284218)
# Procedure, shortened: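 Primary rat cortical culture; AraC DIV 5 to arrest glia; compound + media change DIV 7; terminated DIV 12. PFA/Hoechst fix, anti-MAP2 + anti-synaptophysin immunostain; HCI synapse count/neuron; DMSO = baseline.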
# [8] = CCTE_Mundy_HCI_hN2_NOG_NeuriteCount: CCTE's Neurite Outgrowth Assay in human hN2 cells for Neurite Count, Mundy Lab (AID 2284219; active = hit-call score of the fitted dose curve at least 0.9, where 1 is the maximum)
# Procedure, shortened: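 In this morphology assay, hNP1-derived neurons received test chemical 2 h post-plating and were fixed two days later in warm paraformaldehyde/sucrose containing Hoechst 33342. Neurites, labelled by rabbit anti-βIII-tubulin (1:800) and Alexa Fluor-488 (1:500), were counted automatically.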
# [9] = CCTE_Mundy_HCI_hN2_NOG_NeuriteLength: CCTE's Neurite Outgrowth Assay in human hN2 cells for Neurite Length, Mundy Lab (AID 2284220; active = hit-call score of the fitted dose curve at least 0.9, where 1 is the maximum)
# Procedure, shortened: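 Read-out is neurite length from high-content imaging of βIII-tubulin/Alexa Fluor-488-labelled neurons, referenced to DMSO controls.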
# [10] = CCTE_Mundy_HCI_hN2_NOG_NeuronCount: CCTE's Neurite Outgrowth Assay in human hN2 cells for Neuron Count, Mundy Lab (AID 2284221; active = hit-call score of the fitted dose curve at least 0.9, where 1 is the maximum)
# Procedure, shortened: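 Read-out is the number of betaIII-tubulin-positive neurons imaged by automated high-content analysis, with DMSO as negative control.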
smiles,measurement,setting,value
CCCC(CCC)C(=O)O,outcome,[1],inactive
same,outcome,[2],inactive
same,outcome,[3],inactive
same,outcome,[4],inactive
same,outcome,[5],inactive
same,outcome,[6],inactive
same,outcome,[7],inactive
same,outcome,[8],inactive
same,outcome,[9],inactive
same,outcome,[10],inactive
COc1cc2c(c(OC)c1OC)-c1ccc(OC)c(=O)cc1[C@@H](NC(C)=O)CC2,AC50,[1],0.0374 µM (active)
same,AC50,[2],17.2 nM (active)
same,AC50,[3],12.4 nM (active)
same,AC50,[4],0.0354 µM (active)
same,AC50,[5],0.0297 µM (active)
same,outcome,[6],inactive
same,AC50,[7],0.0302 µM (active)
same,AC50,[8],9.66 nM (active)
same,AC50,[9],9.31 nM (active)
same,AC50,[10],26.2 nM (active)
Cn1cc[nH]c1=S,outcome,[1],inactive
same,outcome,[2],inactive
same,outcome,[3],inactive
same,outcome,[4],inactive
same,outcome,[5],inactive
same,outcome,[7],inactive
Nc1ccn([C@@H]2O[C@H](CO)[C@@H](O)[C@@H]2O)c(=O)n1,AC50,[1],7.42 µM (active)
same,outcome,[1],inactive
same,AC50,[2],9.69 µM (active) and 4.75 µM (active)
same,AC50,[3],9.08 µM (active) and 3.77 µM (active)
same,AC50,[4],11.9 µM (active)
same,outcome,[4],inactive
same,AC50,[5],12.4 µM (active)
same,outcome,[5],inactive
same,AC50,[7],12.4 µM (active)
same,outcome,[7],inactive
NC(=O)N1c2ccccc2C=Cc2ccccc21,outcome,[1],inactive
same,outcome,[2],inactive
same,outcome,[3],inactive
same,outcome,[4],inactive
same,outcome,[5],inactive
same,outcome,[7],inactive
same,outcome,[8],inactive
same,outcome,[9],inactive
same,outcome,[10],inactive
CCN(CC)C(=S)SSC(=S)N(CC)CC,AC50,[6],8.82 µM (active)
c1ccc2c(c1)-c1cccc3c1c-2cc1ccccc13,AC50,[6],4.53 µM (active)
OC(Cn1cncn1)(Cn1cncn1)c1ccc(F)cc1F,outcome,[1],inactive
same,outcome,[2],inactive
same,outcome,[3],inactive
same,outcome,[4],inactive
same,outcome,[5],inactive
same,outcome,[7],inactive
same,outcome,[8],inactive
same,outcome,[9],inactive
C[C@]12C=CC(=O)C=C1CC[C@H]1[C@@H]3C[C@@H](O)[C@](O)(C(=O)CO)[C@@]3(C)C[C@H](O)[C@@]12F,AC50,[1],2.18 µM (active)
same,AC50,[2],22700 nM (active)
same,AC50,[3],19700 nM (active)
same,AC50,[4],2.59 µM (active)
same,AC50,[5],3 µM (active)
same,AC50,[7],4.2 µM (active)
NNC(=O)c1ccncc1,outcome,[1],inactive
same,outcome,[2],inactive
same,outcome,[3],inactive
same,outcome,[4],inactive
same,outcome,[5],inactive
same,outcome,[7],inactive
same,outcome,[8],inactive
same,outcome,[9],inactive
c1ccc2cc3ccccc3cc2c1,outcome,[1],inactive
same,outcome,[2],inactive
same,outcome,[3],inactive
same,outcome,[4],inactive
same,outcome,[5],inactive
same,AC50,[6],20.2 µM (active)
same,outcome,[7],inactive
CC(C)C(=O)Nc1ccc([N+](=O)[O-])c(C(F)(F)F)c1,outcome,[6],inactive
OC[C@H]1O[C@@](CO)(O[C@H]2O[C@H](CO)[C@@H](O)[C@H](O)[C@H]2O)[C@@H](O)[C@@H]1O,outcome,[6],inactive
